Data from PubChem BioAssay (EPA / NIEHS).
Inconclusive results are not listed. The source holds several records for some structures; these can differ, active in one and inactive in another. Active and inactive are the calls of the source. The calls were made as follows: active = hit-call score of the fitted dose curve at least 0.9, where 1 is the maximum; inconclusive = response in the unintended direction; inactive = score below 0.9.

test: Tanguay_ZF_120hpf_SOMI_legacy: (Legacy) Oregon State University Tanguay Lab 120 Hour Post-fertilization zebrafish Assay for Somite Malformation (AID 2283647)
Protocol: Tanguay_ZF_120hpf_legacy is a whole embryo, multiplexed endpoint assay using zebrafish larvae exposed for 120 hours post fertilization on a 96-well plate.Tanguay_ZF_120hpf_SOMI_legacy is one of one assay component(s) measured or calculated from the Tanguay_ZF_120hpf_legacy assay. It is designed to make measurements of zebrafish development as detected with brightfield microscopy of developing zebrafish embryos.Data from the assay component Tanguay_ZF_120hpf_SOMI_legacy was analyzed into 1 assay endpoints. This assay endpoint, Tanguay_ZF_120hpf_SOMI_legacy, was analyzed in the positive analysis fitting direction relative to DMSO as the negative control and baseline of activity. Using a type of morphology reporter, gain-of-signal activity can be used to understand changes in developmentals as they relate to the whole embryo. To generalize the intended target to other relatable targets, this assay endpoint is annotated to the zebrafish development intended target family, where the subfamily is somitogenesis.
Zebrafish husbandry: Tropical 5D wild-type adult zebrafish were housed in at an approximate density of 1000 per 100 gallon tank at the Sinnhuber Aquatic Research Laboratory, Oregon State University, Corvallis, OR. Each tank was kept at standard laboratory conditions of 28C on a 14-h light/10-h dark photoperiod in fish water consisting of reverse osmosis water supplemented with a commercially available salt (Instant Ocean). Spawning funnels were placed into the tanks the night prior, and embryos were collected and staged. To increase bioavailability, the chorion was enzymatically removed using pronase (63.6mg/ml, >/= 3.5U/mg, Sigma-Aldrich: P5147) at 4 hours post fertilization (hpf) using a custom automated dechorionator.Chemical exposures: Six hpf dechorionated embryos were placed 1 embryo per well in a 96-well plate prefilled with 90 ul of EM using automated embryo placement systems (AEPS). Ten microliters of each row of dilution plate 2 was added to 2 exposure plates. The final DMSO concentration used was 0.64% (vol/vol). Thirty-two embryos were also exposed to 5uM trimethyltin chloride (positive control). Plates were sealed to prevent evaporation and foil covered to reduce light exposure and kept in a 28C incubator. Embryos were statically exposed until 120 hpf. At 24 hpf, embryos were assessed for photomotor response using a custom photomotor response analysis tool (PRAT) and for developmental toxicity endpoints (MO24: mortality at 24 hpf, DP: developmental progression, SM: spontaneous movement, and NC: notochord distortion). At 120 hpf, locomotor activity was measured using Viewpoint Zebralab and assessed for 18 endpoints. Zebrafish acquisition and analysis program (ZAAP), a custom program designed to inventory, acquire, and manage zebrafish data, was used to collect developmental endpoints as either present or absent (i.e., binary responses were recorded). If mortality occurred for an embryo (at either 24 or 120 hpf), the non-mortality endpoints were not measured.

| Compound | outcome | AC50 |
| --- | --- | --- |
| COc1nn(CSP(=S)(OC)OC)c(=O)s1 | inactive | – |
| CCN(CC)C(=O)SCc1ccc(Cl)cc1 | inactive | – |
| OCCOc1ccccc1 | inactive | – |
| CCCN(CCC)c1c([N+](=O)[O-])cc(C(F)(F)F)cc1[N+](=O)[O-] | inactive | – |
| CC(C)(C)C(O)C(Oc1ccc(Cl)cc1)n1cncn1 (configuration not stated) | inactive | 46 µM (active) |
| CC[C@H](C)[C@H]1O[C@]2(C=C[C@@H]1C)C[C@@H]1C[C@@H](C/C=C(\C)[C@@H](O[C@H]3C[C@H](OC)[C@@H](O[C@H]4C[C@H](OC)[C@@H](O)[C@H](C)O4)[C@H](C)O3)[C@@H](C)/C=C/C=C3\CO[C@@H]4[C@H](O)C(C)=C[C@@H](C(=O)O1)[C@]34O)O2 (tested in a mixture with another compound) | inactive | – |
| O=S(=O)(O)C(F)(F)C(F)(F)C(F)(F)C(F)(F)C(F)(F)C(F)(F)C(F)(F)C(F)(F)F | inactive | 33.8 µM (active) |
| CC(C)OC(=O)Nc1cccc(Cl)c1 | inactive | – |
| C[C@H]1[C@H](c2ccc(Cl)cc2)SC(=O)N1C(=O)NC1CCCCC1 | inactive | – |
| O=C(O)CCCOc1ccc(Cl)cc1Cl | inactive | – |
| Oc1ccc(Cl)cc1Cc1ccccc1 | inactive | – |
| ClC1C(Cl)C(Cl)C(Cl)C(Cl)C1Cl (configuration not stated) | inactive | – |
| COP(=S)(OC)Oc1ccc([N+](=O)[O-])cc1 | inactive | – |
| N#CN | inactive | – |
| Oc1cc(Cl)ccc1Oc1ccc(Cl)cc1Cl | inactive | – |
| CNC(=O)Oc1cccc(N=CN(C)C)c1 | inactive | – |
| COP(=O)(OC)OC=C(Cl)Cl | inactive | – |
| CCOC1Oc2ccc(OS(C)(=O)=O)cc2C1(C)C (configuration not stated) | inactive | – |

| Compound | outcome | AC50 |
| --- | --- | --- |
| CN1CSC(=S)N(C)C1 | inactive | – |
| O=C(Nc1ccccc1)Nc1cnns1 | inactive | – |
| C#CCN1C(=O)COc2cc(F)c(N3C(=O)C4=C(CCCC4)C3=O)cc21 | inactive | – |
| O=C(O)C(F)(F)C(F)(F)C(F)(F)C(F)(F)C(F)(F)C(F)(F)C(F)(F)F | inactive | – |
| CCC(C)(C)C(=O)OC1=C(c2ccc(Cl)cc2Cl)C(=O)OC12CCCCC2 | inactive | – |
| CC(C)N(C(=O)COc1nnc(C(F)(F)F)s1)c1ccc(F)cc1 | inactive | – |
| CCCN(CCOc1c(Cl)cc(Cl)cc1Cl)C(=O)n1ccnc1 | inactive | – |
| CC(C)(C)C(O)/C(=C\c1ccc(Cl)cc1Cl)n1cncn1 (configuration not stated) | inactive | – |
| O=[N+]([O-])/N=C1\NCCN1Cc1ccc(Cl)nc1 | inactive | – |
| CCC(C)Nc1c([N+](=O)[O-])cc(C(C)(C)C)cc1[N+](=O)[O-] (configuration not stated) | inactive | – |
| CNC(=O)/C=C(\C)OP(=O)(OC)OC | inactive | – |
| O=C(NC(=O)c1c(F)cccc1F)Nc1ccc(OC(F)(F)C(F)OC(F)(F)F)c(Cl)c1 (configuration not stated) | inactive | – |
| O=[N+]([O-])c1c(Cl)c(Cl)c(Cl)c(Cl)c1Cl | inactive | – |
| CCOCN(C(=O)CCl)c1c(C)cccc1CC | inactive | – |
| Cc1[nH]c(=O)n(C(C)(C)C)c(=O)c1Cl | inactive | – |
| N#Cc1c(Cl)c(Cl)c(Cl)c(C#N)c1Cl | inactive | – |
| O=S1OCC2C(CO1)C1(Cl)C(Cl)=C(Cl)C2(Cl)C1(Cl)Cl (configuration not stated) | inactive | – |
